The whole screen tested about 330,000 compounds, of which about 1,900 (0.58%) were called active. Not shown: some 4% with an inconclusive outcome. The list is a sample of the results. Results with a measured potency or affinity are listed apart. A number with no mark means an inactive call. Rule as the data show it: inconclusive = inhibition above about 70% without an active follow-up result; inactive = below that.

By inhibition is commonly meant the drop in the measured response relative to a control, in per cent.

A short description of this assay: M. tuberculosis growth inhibition, HTS (AID 449762).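 Also: bacterial growth assessed after seven days of incubation.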 To be noted: M. tuberculosis H37Rv growth inhibition, 7H9 media; at 25 µM; hits give high values.
As to `COc1cccc(C2c3[nH]c4ccccc4c3CCN2Cc2cccn2-c2ncccn2)c1` (centres undefined), the inhibition was 2.06%.
The same measure for `CCOc1ccc(C2c3[nH]c4ccccc4c3CCN2Cc2cccn2-c2ncccn2)cc1` (centres undefined): 67.7%; for `Cc1ccc(CNC(=O)CSCc2cccc(F)c2)cc1`: 12.3%.
The same measure for `CNC(=S)N/N=C/c1c(C)nn(-c2ccc(F)cc2)c1Cl`: 6.49%.
The same measure for `CC1=C(C)CC(C(=O)Nc2nccs2)C(C(=O)O)C1` (centres undefined): -4.95%; for `S=c1nccc(-c2ccc(Cl)cc2)[nH]1`: 54.5%.
Consider `S=c1nccc(-c2ccc3c(c2)CCO3)[nH]1`, for which the inhibition is 3.97%.
The same measure for `COc1ccc(C2C(C#N)=C(N)Oc3cc(C)n(Cc4ccncc4)c(=O)c32)cc1` (centres undefined): -7.68%; for `O=C(CCn1cnc2ccccc2c1=O)Nc1ccc2c(c1)OCCO2`: -3.32%.
On to `CCN(CC)c1ccc2c(C)c(Cl)c(=O)oc2c1`, for which the inhibition was -3.19%.
The result for `CCN(CC)c1ccc2c(Cl)cc(=O)oc2c1` reads 5.83%; that for `Cc1nc(C)c(C(=O)OCC(=O)NCc2ccccc2Cl)s1`, 3.01%; that for `CCOC(=O)c1cnc2ccc(OCC)cc2c1N1CCN(c2ccccc2OC)CC1`, 63.7%.
Consider `CCOC(=O)c1cnc2ccc(OCC)cc2c1N1CCN(C)CC1`, for which the inhibition was 4.95%.
The same measure for `C=CCN(CC(=O)NCc1ccccc1)C(=O)c1csnn1`: -1.06%; for `O=C(O)C1CC=CCC1C(=O)NCCCN1CCCC1=O` (centres undefined): -30.3%.
The same measure for `O=[N+]([O-])c1ccc(-[n+]2c(-c3ccccc3)cc(-c3ccccc3)cc2-c2ccccc2)cc1`: 8.42%.
As to `Cc1ccc(-c2cc(-c3ccccc3)cc(-c3ccccc3)[n+]2-c2ccc(C(=O)O)cc2)cc1`, the inhibition was -6.06%.
As for `O=[N+]([O-])c1ccc2nc(-[n+]3c(-c4ccccc4)cc(-c4ccccc4)cc3-c3ccccc3)[nH]c2c1`, the inhibition was 27.2%.
In the case of `O=C([O-])c1ccc(-[n+]2c(-c3ccccc3)cc(-c3ccccc3)cc2-c2ccccc2)cc1`, the inhibition is 55.9%.
The same measure for `Cc1ccc(-c2cc(-c3ccc(C)cc3)[n+](-c3ccc(C(=O)O)cc3)c(-c3ccc(C)cc3)c2)cc1`: 6.26%.
As for `O=C(O)c1ccc(-[n+]2c(-c3ccccc3)cc(-c3ccccc3)cc2-c2ccccc2)cc1`, the inhibition is -13.1%.
The same measure for `CC(C)(C)OC(=O)[C@H](Cc1ccccc1)NC(=O)c1nc[nH]c1C(=O)N[C@@H](CCCCN)C(=O)OC(C)(C)C`: -1.19%.
Turning to `CC(Cc1ccco1)NC(=O)c1ccc(C(F)(F)F)cc1` (centres undefined), the inhibition is 4.71%.
The result for `COc1ccc(Cl)cc1NC(=O)NCCN1CCNC1=O` reads 0.11%; that for `COc1ccc(/C(N)=N/OC(=O)CCCc2ccccc2)cc1OC`, 14.8%; that for `O=C(O)c1cccc(NC(=O)c2cc(S(=O)(=O)N3CCOCC3)cs2)c1`, -7.54%.
As for `CCOC(=O)N1CCC(N(CCN(C)C)C(=S)Nc2ccccc2OCC)CC1`, the inhibition is 7.57%.
As to `CC1CCC(NCc2ccco2)CC1` (centres undefined), the inhibition is -0.39%.
The result for `CCC1=C(OC(=O)N(CC)CC)N2C(=O)OC(=NCCc3c[nH]c4ccccc34)[C@]2(Cc2ccccc2)[C@H]2C1=CC[C@H]1C(=O)N(CC)C(=O)[C@H]12` reads -7.04%; that for `CCC1=C(OC(=O)N(CC)CC)N2C(=O)OC(=NCCc3c[nH]c4ccccc34)[C@]2(Cc2ccccc2)[C@H]2C1=CC[C@H]1C(=O)N(C)C(=O)[C@H]12`, 68.8%.
The same measure for `O=C(NCC1CCCO1)C(=O)N/N=C/c1c(F)cccc1Cl` (centres undefined): 5.59%; for `NC(N)=Nc1nc2ccccc2o1`: 4.74%.
As to `CCCCN(C(=O)c1cnccn1)c1c(N)n(CCC)c(=O)[nH]c1=O`, the inhibition was -6.33%.
The result for `CCC(=O)c1ccc(OCC(O)CN2CCN(c3ccccn3)CC2)cc1` (centres undefined) reads 4.67%.
For `CCC(=O)c1ccc(OCC(O)CN2CCN(c3ccc(F)cc3)CC2)cc1` (centres undefined), the inhibition is -1.98%.
The result for `N#Cc1ccc(OCC(O)CN2CCN(CC(O)COc3ccc(C#N)cc3)CC2)cc1` (centres undefined) reads -5.84%.
The result for `OC(CN1CCN(c2ncc(C(F)(F)F)cc2Cl)CC1)c1ccccc1` (centres undefined) reads 32.4%.
The same measure for `O=[N+]([O-])c1cc([N+](=O)[O-])c(Oc2cc(F)ccc2F)cc1NN1CCCCC1`: 5.39%; for `O=C(NCCc1ccccc1)C(=O)c1cn(CC(=O)N2CCCC2)c2ccccc12`: -0.08%; for `COc1cc(NC(=O)c2cccnc2SC)cc(OC)c1OC`: -4.5%.
Consider `Cc1cccc(NC(=O)c2nc[nH]c2C(=O)N(C)Cc2ccccc2)c1`, for which the inhibition is 27.5%.
The result for `COc1cc(OC)cc(C(=O)N[C@H](C(=O)NC23CC4CC(CC(C4)C2)C3)C(C)C)c1` reads -8.25%.
The result for `CCCCCN(C(=O)CCC(=O)OCCOc1cccc(C)c1)c1c(N)n(CCCC)c(=O)[nH]c1=O` reads 44.3%.
The result for `CCOc1cc(NC(=S)Nc2ccc(Cl)cc2)c(OCC)cc1NC(C)=O` reads -3.61%; that for `CCOc1cc(Cl)c(NC(C)=O)cc1OCC`, -1.54%.
`CC(=O)c1cccc(NC(=O)C(C)OC(=O)c2ccc(Br)o2)c1` (centres undefined): the inhibition is 4.17%.
As to `CCOC(=O)C1CCN(c2cc3c(cc2NC(=O)c2ccccc2F)n(C)c(=O)n3C)CC1`, the inhibition is 4.71%.
`CCOC(=O)C1CCN(c2cc3c(cc2NC(=O)c2ccccc2)n(C)c(=O)n3C)CC1`: the inhibition was -3.19%.
With `CCc1ccc(NC(=O)C2C3C=CC(C4CC34)C2C(=O)O)cc1` (centres undefined), the inhibition was 4.87%.
The result for `CCCCCCNC(=O)C(=O)NCCc1ccc(Cl)cc1` reads -8.55%; that for `CCCCCc1ccc(CC(=O)O)cc1`, -9.58%; that for `NS(=O)(=O)c1cc(C(=O)OC2CCOC2=O)ccc1Cl` (centres undefined), -0.59%.
As to `N/C(=N\OC(=O)c1ccc2c(c1)OCO2)c1ccc([N+](=O)[O-])cc1`, the inhibition was 0.35%.
The same measure for `CS(=O)(=O)O/N=C1\CCCCC1c1ccc([N+](=O)[O-])cc1[N+](=O)[O-]` (centres undefined): 11.2%; for `CCN(CC)CCNc1ncnc2c1sc1nc(N3CCOCC3)c3c(c12)CCCC3`: 13.5%.
The result for `COc1ncnc2c1sc1nc(-c3ccccc3)c3c(c12)CCCC3` reads 2.95%; that for `Cc1nc(-c2c(C(=O)NNC(=O)Nc3c(C)cccc3C)noc2C)cs1`, -5.09%.
Turning to `COc1ccc(OC)c(C(=O)NC2CC(C)(C)Cc3c2cnn3-c2ccccc2)c1` (centres undefined), the inhibition is 12.2%.
The result for `CC(C)CC(=O)Nc1cccc(NC(=O)c2ccccc2Cl)c1` reads 0.24%; that for `COc1ccc(CSc2nc3ccccc3c(=O)[nH]2)cc1F`, 2.06%.
The result for `COc1ccc(N2C(=O)NC(=O)/C(=C\c3cn(C)c4ccccc34)C2=O)cc1` reads 3.04%; that for `Cn1cc(C=C2C(=O)NC(=O)NC2=O)c2ccccc21`, -7.12%; that for `COC(=O)c1ccc(C(c2c(N)n(CC(C)C)c(=O)[nH]c2=O)N2CCN(c3ccccc3)CC2)cc1` (centres undefined), 7.1%.
The same measure for `CCOC(=O)CC(=O)CSc1nnc2c(n1)[nH]c1ccccc12`: 7.32%.
In the case of `COc1ccc(C2CC(c3c(Cl)cccc3Cl)n3nc(N)nc3N2)cc1` (centres undefined), the inhibition is -4.95%.
The result for `Cc1cc(C)nc(NC(=S)NC(=O)c2ccccc2)n1` reads -0.74%; that for `CC1CCN(C(=O)C2CCC(CNc3c(N4CCCCC4)c(=O)c3=O)CC2)CC1` (centres undefined), -6.49%.
The same measure for `O=C(C1CCC(CNc2c(N3CCCCC3)c(=O)c2=O)CC1)N1CCCC1` (centres undefined): -1.43%; for `CC(=O)NCC1CCCN(C(=O)c2ccc(OC3CCN(Cc4ccccn4)CC3)cc2)C1` (centres undefined): 8.85%; for `CC(Oc1ccc2c3c(c(=O)oc2c1)CCC3)C(=O)NC1CCN(Cc2ccccc2)CC1` (centres undefined): 5.54%.
With `O=C(NCc1ccccc1Cl)c1ccc(S(=O)(=O)Nc2cccc(C(F)(F)F)c2)cc1`, the inhibition was -11.7%.
Turning to `S=C(NCc1cccnc1)Nc1ccc(Oc2ccccc2)cc1`, the inhibition was 4.52%.
`c1ccc(-c2nc(N3CCCCC3)nc3ccccc23)cc1`: the inhibition was 36.9%.
As to `Clc1ccc(-c2nc(N3CCCCC3)nc3ccccc23)cc1`, the inhibition was 8.31%.
The same measure for `COc1cc(OC)cc(C(=O)Nc2cccc(-c3ccc(N4CCOCC4)nn3)c2)c1`: -3.98%.
The same measure for `COc1ccc(C(=O)NNC(=O)c2ccc(S(=O)(=O)N3CCOCC3)cc2)cc1`: 0.01%.
The result for `CCCN1C(=O)C2(SC(NC(C)=O)=NN2C(C)=O)c2cc(C)ccc21` (centres undefined) reads -6.76%.
As to `COc1cc(F)ccc1S(=O)(=O)N1CCN(C23CC4CC(CC(C4)C2)C3)CC1`, the inhibition was 9.71%.
Turning to `COc1ccc(OC)c(S(=O)(=O)N2CCN(C34CC5CC(CC(C5)C3)C4)CC2)c1`, the inhibition is 2.72%.
Regarding `Oc1[nH]c2ccc(Br)cc2c1N=NC(=S)N1CCOCC1`, the inhibition was 7.05%.
Regarding `NC(=S)N=Nc1c(O)[nH]c2ccccc12`, the inhibition was -9.66%.
As for `CCCc1cc(C(=O)Nc2ccc(C(C)=O)cc2)no1`, the inhibition was 29.9%.
On to `CCc1ccc(NC(=O)c2cc(CC(C)C)on2)cc1`, for which the inhibition was 4.83%.
Turning to `CCOc1ccc(C(=S)N2CCN(C)CC2)cc1`, the inhibition was -1.09%.
Regarding `CCc1nc(C)cn1S(=O)(=O)c1cc(Cl)c(OC)cc1Cl`, the inhibition is -6.76%.
As for `CCN(CC)C(=O)c1ccc2c(c1)N(Cc1ccccc1)C(=O)CS2=O` (centres undefined), the inhibition is 0.11%.
The same measure for `Cc1ccc(C(=O)Nc2cccc(C(F)(F)F)c2)cc1NC(=O)c1nccn1C`: -2.57%.
Turning to `CC(=O)c1ccccc1NC(=O)COC(=O)CCC1CCCC1`, the inhibition is 9.67%.

The values above are taken from PubChem BioAssay AID449762 (Southern Research Specialized Biocontainment Screening …, 2010).
